Shown are actives, neighbours in structure and some others; about 6.9% of the full set was active somewhere.
NS3h inh CB = hepatitis C NS3 helicase inhibition, primary screen; NS3h Cy5-dT15 DNA binding, fluorescence polarization; 1.6% of 16,000 active; inhibition, % at 100 µM;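 active means inhibition above the average over every tested compound plus 3 SD, cut at about 40% in these data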
Cy5 interf NS3h = counter-screen for HCV NS3 helicase inhibitors: fluorescence interference; Cy5-dT15 DNA with NS3h; actives lie on both sides; signal over control mean, under 1 quenches; fluorescence interference ratio at 100 µM; 6% of 16,000 active;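 active means compound fluorescence over control fluorescence at most 0.8, a quencher, or at least a set upper limit, an enhancer; inactive means ratio between 0.8 and the set upper limit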
Active calls of the source: *.

SMILES	NS3h inh CB	Cy5 interf NS3h
CCOc1ccc(NC(=O)c2cc3cc(OC)ccc3oc2=O)cc1	5	1
CC(C)C(Nc1nc2ncn(Cc3ccccc3)c2c(=O)[nH]1)C(=O)O (stereo not given)	-11	0.94
COCCOC(=O)c1c(C)oc2c1cc(NS(=O)(=O)c1ccc(F)cc1)c1ccccc12	6	0.87
COc1ccc(N(CC(=O)N2CCCC2)S(C)(=O)=O)c(OC)c1	1	1.1
Cc1cc(C(=O)N/N=C\c2ccc(-c3ccc(Cl)c(Cl)c3)o2)n[nH]1	-4	1.1
COc1cc(C(=O)Nc2ccc(NC(C)=O)cc2)c([N+](=O)[O-])cc1OC	10	1
COc1cc(/C=C2/SC(=S)N(CCC(=O)NC34CC5CC(CC(C5)C3)C4)C2=O)cc(OC)c1OC	8	1
O=C1NN(c2ccccc2)C(=O)/C1=C/c1cccc(Cl)c1Cl	47*	0.99
COC(=O)C1=C(C)NC2=C(C(=O)c3ccccc32)C1c1ccc(F)cc1 (stereo not given)	10	0.89
c1ccc(Nc2ccc3nc4ccccc4nc3c2)cc1	15	0.55*
CC1CC(Nc2ccccc2)c2ccccc2N1C(=O)c1ccc(Cl)cc1Cl (stereo not given)	12	0.62*
Cc1ccc(N2NC(=O)/C(=C/c3ccc(C)c([N+](=O)[O-])c3)C2=O)cc1Cl	28	0.93
CCOC(=O)C1(C(=O)OCC)C(C(=O)OCC)(C(=O)OCC)C1(C(=O)OCC)C(=O)OCC	2	0.87
COc1cccc(CN2CCN(S(C)(=O)=O)CC2)c1OC	3	0.65*
CCOC(=O)c1cnn2c(C(F)(F)F)cc(-c3ccco3)nc12	3	1
COc1cccc(NC(=O)COc2cc(C)c(Cl)c(C)c2)c1	10	0.88
O=[N+]([O-])c1cccc(S(=O)(=O)Nc2cc(C(F)(F)F)ccc2Cl)c1	4	0.97
COc1cc(OC)c(/C=C2\C(=O)NC(=O)N(c3cccc(C)c3)C2=O)cc1Br	-1	1
O=C(/C(=C/c1ccccc1[N+](=O)[O-])c1nc2ccccc2s1)c1ccccc1	8	1
Cc1ccc(NC(=O)C2CC2(c2ccccc2)c2ccccc2)c(C)c1 (stereo not given)	8	0.99
COc1cc(C(=O)N2CCN(c3cccc(Cl)c3)CC2)c([N+](=O)[O-])cc1OC	19	0.67*
O=C(Nc1ccccc1)C(=O)Nc1ccc(F)cc1	8	0.96
O=C(Cc1ccc(Cl)cc1)NCCN1CCOCC1	30	0.91
Cc1cc(C)cc(N2C(=O)NC(=O)/C(=C\c3ccc(Cl)cc3)C2=O)c1	14	1.1
Cc1ccc(N2C(=O)NC(=O)/C(=C\c3ccc(OCc4cccc(C(=O)O)c4)cc3)C2=O)cc1	52*	1
SMILES	NS3h inh CB	Cy5 interf NS3h
Cc1cc(C(=O)Nc2ccc(N(C)C)cc2)ccc1[N+](=O)[O-]	20	0.24*
CCOC(=O)c1ccc2nc(NC(=O)CSCC(=O)OCC(=O)c3ccc(Br)cc3)sc2c1	-5	1
Cc1nnc(C)n1/N=C\c1cccc([N+](=O)[O-])c1	0	1
Cc1ccc(S(=O)(=O)NCCOc2ccccc2Cl)cc1[N+](=O)[O-]	5	0.79*
O=C(O)CCCCCN1C(=O)C(=O)C(=C(O)c2ccc(F)cc2)C1c1ccc(Cl)cc1 (stereo not given)	-1	1
COc1ccc(C2CC(=O)CC(=O)C2)cc1	7	1.1
O=C(Nc1ccc(-c2nc3ccccc3s2)c(O)c1)c1ccc(-c2cccc([N+](=O)[O-])c2)o1	-61	0.56*
COc1ccc(C2=N/C(=C/c3ccc([N+](=O)[O-])cc3)C(=O)N2c2ccc(O)cc2)cc1	16	0.79*
O=C(Nc1ccc(OC(F)(F)F)cc1)c1cc2n(n1)C(C(F)(F)F)CC(c1cccs1)N2 (stereo not given)	9	0.71*
CC(C)COc1ccc2c(c1)c1c3c(nccn32)CCC1	-3	0.76*
COC(=O)c1ccc(-n2c(C)cc(/C=C3\C(=O)NC(=O)N(c4ccc(OC)cc4)C3=O)c2C)cc1	5	0.99
O=C(Nc1cccc(Cl)c1Cl)c1cc2nc(-c3ccc([N+](=O)[O-])cc3)cc(C(F)(F)F)n2n1	10	0.79*
Cc1ccc(-n2c(C)cc(/C=C(/C#N)C(=O)Nc3ccc(F)cc3)c2C)cc1	2	1.1
Cc1ccc(/C=N\NC(=O)c2ccccc2C)cc1	11	0.79*
O=C(CSc1cccc2cccnc12)OCC(=O)c1ccccc1	-10	0.93
COc1ccc(/C=C2/Sc3ccccc3C2=O)cc1	14	0.95
COc1ccc(C(=O)Nc2ccc(C(N)=O)cc2)cc1[N+](=O)[O-]	-2	0.78*
O=C1NC(=O)N(c2ccc(Cl)cc2)C(=O)/C1=C\c1ccc(-c2ccc([N+](=O)[O-])cc2)o1	8	1
O=C1c2cc(S(=O)(=O)NCCCO)ccc2-c2ccc(S(=O)(=O)NCCCO)cc21	-5	0.63*
CCOC(=O)c1ccc(N2NC(=O)/C(=C/c3ccc(O)c(OCC)c3)C2=O)cc1	2	0.73*
CC(=O)NS(=O)(=O)c1ccc(NS(=O)(=O)c2ccc(C)cc2)cc1	-1	0.98
CN(C)c1ccc(NC(=O)c2ccccc2Cl)cc1	10	1.1
O=C(Nc1nc2ccccc2s1)c1ccc(-c2ccccc2)cc1	35	0.53*
Cc1cc(C)c(-n2c(O)c(C=C3C=Nc4ccccc43)c(=O)[nH]c2=O)c(C)c1	3	1
O=C(/C=C/c1ccc(Cl)cc1)Nc1ccc(F)c([N+](=O)[O-])c1	-2	0.91
SMILES	NS3h inh CB	Cy5 interf NS3h
COc1ccc(N(Cc2ccc(C(=O)NCc3ccccc3OC)cc2)S(=O)(=O)c2ccccc2)cc1	20	0.69*
O=C1C(=O)N(Cc2ccc(F)cc2)c2ccc(Br)cc21	3	0.93
CCCCOC(=O)c1ccc(NC(=O)c2cccc(Cl)c2Cl)cc1	20	0.69*
COc1ccc(OC)c(C(=O)c2c(C)oc3ccc(O)cc23)c1	10	0.97
O=C1c2cc(S(=O)(=O)Nc3ccncc3)ccc2-c2ccc(S(=O)(=O)Nc3ccncc3)cc21	15	0.92
Cc1ccc(S(=O)(=O)N(CC(O)CN(CC(C)C)CC(C)C)c2cccc(C)c2)cc1 (stereo not given)	12	0.77*
O=C(Nc1ccc(N2CCOCC2)cc1)c1cccc(Cl)c1Cl	20	0.67*
c1ccc(N2N=C(c3ccco3)CC2c2cn(-c3ccccc3)nc2-c2cccnc2)cc1 (stereo not given)	-1	0.96
O=C(COc1ccccc1Cl)NNC(=O)c1ccccc1I	12	1
Cc1ccc(S(=O)(=O)N(Cc2ccccc2)c2ccccc2C(=O)N2CCOCC2)cc1	-1	0.86
COc1ccc(CNC(=O)C(=O)NCc2ccccc2)cc1	10	0.73*
O=C(Nc1cccc(-c2nc3cc(Cl)ccc3o2)c1)c1ccc2c(c1)OCCO2	11	0.71*
COc1cccc(OCCOc2cccc(/C=C3/SC(=S)NC3=O)c2)c1	20	0.92

Screens (PubChem)
